Measured values published in PubChem BioAssay (NCI).
This is part of a sample that, as a whole, favours compounds with a hit. Of some 83,000 tested, about 20% had one in any assay.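 Cell lines were cultured in 96-well plates, exposed to a single compound concentration, and assessed for percent growth 48 hours later.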 Calls of active or inactive are those of the source. The calls were made as follows: active = growth percent below 10; inactive = the rest.

Each compound was assayed on HL-60(TB) leukemia (assay: NCI-60 one-dose screen, 48 h (100 = growth as untreated, 0 = no growth, -100 = all killed)). Conditions: 10 µM unless noted.

Compound | growth
COc1ccc(C(=O)/C=C/c2cc(-c3ccc4c(c3)OCO4)n[nH]2)cc1OC | 42.9% (inactive)
CC(=O)OC[C@]12CCC(C)(C)C=C1[C@H]1CC[C@@H]3[C@@]4(C)CCCNC(C)(C)[C@@H]4CC[C@@]3(C)[C@]1(C)CC2 | 0.652% (active)
CCN1CCCC(N2c3ccccc3Sc3ccccc32)C1 (stereo not given) | 93.1% (inactive)
CCCc1c(OC(=O)c2ccccc2)nc2[nH]c(=O)sc2c1C | 98% (inactive)
FCc1ncc(-c2ccc(C(F)(F)F)cc2)c(NC2CCCCCC2)n1 | -25.6% [100 µM] (active)
COc1cc(-c2cc(C(=O)N3CCN(C(=O)c4ccccc4NCc4cccs4)CC3)nc3cc(-c4ccccc4)nn23)cc(OC)c1OC | 82.7% (inactive)
COc1cc(-c2cc(/C=C3\C(=O)Nc4ccccc43)[nH]n2)cc(OC)c1OC | -12.1% (active)
Clc1ccc(N/N=C(/c2ccccc2)c2ccccn2)nc1 | 3.11% (active)
COc1ccccc1/C=C(/C(=O)c1ccccc1)c1ccccc1 | 71.8% (inactive)
CNC(=O)c1cc(Oc2ccc3c(c2)sc2nc(-c4ccc(Cl)c(C(F)(F)F)c4)cn23)ccn1 | 35.8% (inactive)
O=C(CN1CCN(c2ccccc2)CC1)N1CCN(c2nnc(-c3ccc(Cl)cc3)c(-c3ccc(Cl)cc3)n2)CC1 | -40.7% (active)
CCOC(=O)C(C)C(C)(O)c1ccccc1 (stereo not given) | 99.2% (inactive)
C[n+]1cc2cc(C(N)=O)[nH]c3c(=N)c(Cl)c(N)c1c23 | 78.8% (inactive)
CC(=O)c1ccc(C(C)(C)C)cc1 | 100% (inactive)
Cc1cc(N2CCN(CC(=O)Nc3ccc4c(ccn4Cc4ccccc4)c3)CC2)nc(N2CCCCCC2)n1 | 12.1% (inactive)
CC(=O)N(Cc1ccccc1)c1nc2ccc(O)c(CN(C)C)c2s1 | 105% (inactive)
Cc1cc2cc3cc(C)c(N(C)C)cc3nc2cc1N(C)C | 47.5% (inactive)
C=CCn1c(CN2CCN(c3cc4c(cc3F)c(=O)c(C(=O)O)cn4C3CC3)CC2)n[nH]c1=S | 90.1% (inactive)
Cc1ccc(Nc2nc(NCCO)c3ccccc3n2)cc1C | -10.3% (active)
Oc1ccc2cc(Br)ccc2c1-c1c(O)ccc2cc(Br)ccc12 | 81.2% (inactive)

Compound | growth
COc1c(C)c2c(c(O)c1C/C=C(\C)CCC(=O)OCCN1CCOCC1)C(=O)OC2 | 36.7% (inactive)
Cn1cc(-c2nc(-c3c[nH]c4ccncc34)cs2)c2cc(Br)ccc21 | -61.4% (active)
Nc1cc(Cl)cc2cccnc12 | 72.3% (inactive)
CC(=O)c1sc2c(c1OC(=O)c1ccc(Cl)cc1Cl)c(=O)n(-c1ccccc1)c(=S)n2-c1ccccc1 | -31.9% (active)
COc1cc(NS(C)(=O)=O)ccc1Nc1c2ccc([N+](=O)[O-])cc2nc2c(C)cccc12 | -26.6% (active)
CC1(C)CC[C@]2(C(=O)OC(=O)[C@]34CCC(C)(C)C[C@@H]3C3=CC[C@@H]5[C@@]6(C)CCC(=O)C(C)(C)[C@@H]6CC[C@@]5(C)[C@]3(C)CC4)CC[C@]3(C)C(=CC[C@@H]4[C@@]5(C)CCC(=O)C(C)(C)[C@@H]5CC[C@]43C)[C@H]2C1 | 6.37% [100 µM] (active)
N#Cc1cccc(C2C3=C(COC3=O)N(CCO)c3cc4c(cc32)OCO4)c1 (stereo not given) | -32.1% (active)
CCSc1ncnc2c1ncn2C1OC(CO)C(O)C1O (stereo not given) | 20.2% (inactive)
CCN(CC)C(=O)c1cccnc1 | 93.8% (inactive)
O=S(=O)(CCN1CCOCC1)Nc1cncc(-c2ccc3ncnc(Nc4ccc(F)c(Cl)c4)c3c2)c1 | 110% (inactive)
Nc1cc(Cl)c(S(N)(=O)=O)cc1S(N)(=O)=O | 104% (inactive)
CCc1ccc(CCC(=O)Nc2ncc(Cc3ccccc3)s2)o1 | -40% (active)
NC1=NC(c2ccc(Cl)cc2)C2=C(N1)/C(=C/c1ccc(Cl)cc1)CCC2 (stereo not given) | 64.8% (inactive)
CC/C(=C\c1ccc(OC)cc1)C(=O)c1ccc(OC)cc1 | 131% (inactive)
CN(C)CCOc1ccc(/C(=C(/CCCCCCCCCC[P+](c2ccccc2)(c2ccccc2)c2ccccc2)c2ccccc2)c2ccccc2)cc1 | -62.1% (active)
O=c1c2cc(F)ccc2sc2c(N3CCNCC3)nc3ccc(F)cc3c12 | 3.71% (active)
CCCCCCCCCCCCCCCCOc1ccc(C)cc1 | 134% (inactive)
N#Cc1ccc(/C=C/c2cn(-c3ccccc3)nc2-c2cccc([N+](=O)[O-])c2)cc1 | 82.4% (inactive)
Cn1ccnc1C(=O)/C=C/c1ccc(CC(=O)Nc2cc(C(F)(F)F)cc(C(F)(F)F)c2)cc1 | 16.1% (inactive)
O=C(Nc1ccccc1)Nc1ncnc2c1ncn2-c1ccc(Cl)cc1 | 95.3% (inactive)
